Laboratory results taken from the supplement of paper PMC10338343.
± gives the standard deviation.

Each sequence was assayed on MILI (PIWIL2) piRISC loaded with piRNA #1 (26 nt) (assay: pre-steady-state target cleavage rate (min^-1); guide: piRNA #1 5'p-UGAGGUAGUAGGUUGUAUAGUAUCCA; MIWI and MILI are mouse PIWI proteins and EfPiwi is from a freshwater sponge; tags in brackets are library labels; higher = faster piRNA-guided slicing of the target). Conditions: auxiliary factor: 500 nM mouse GTSF1.
Description: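 Cleave-'n-Seq: a library of target RNAs (target site embedded in constant flanks, ACAGCATTCCGCGTTAGTGATATCCG... 5' flank; DNA-blocked outside the site) at 0.1 nM was incubated with 1 nM active mouse MILI or MIWI piRISC (synthetic 5'-monophosphorylated piRNA guide) with or without 500 nM mouse GTSF1 at 33 °C for 1 min to 16 h. Uncleaved targets were sequenced and normalised to non-target controls, and the pooled three trials were fitted to a burst-and-steady-state model to give the pre-steady-state cleavage rate (min^-1; k3 is constrained to at most 1e-4). Sequence is the target site only; target names encode pairing extent (gX:gY) and contiguous / 1-mismatch / 2-mismatch / bulge geometry. Fits with R² ≤ 0 are excluded.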

Sequence	pre-steady-state target cleavage rate
GGAGACGAAACUAAACAACCUACUACCUCA	0.145 ± 0.022
GGAGACGAUACUAUACAACCUACUAGCUGA	0.0101 ± 0.0055
GGAGACCUAUGUAUACAACCUACAUCCUCA	0.00671 ± 0.0026
GGAGUGGAUACAAUACAACGUACUACCUCA	0.0223 ± 0.0023
GGAGACCUUACAAAACAACCUACUACCUCA	0.00897 ± 0.0036
GGAGACCUAACUAUACAACCUACUACCUCA [g2:g21:cont:t1A]	0.148 ± 0.032
GGAGAGGAUACUAUACAACCUCCUACCUCA	0.0496 ± 0.0063
GGAGUGGUUACUAUACAACCUACUACGUCA	0.0604 ± 0.011
GGAGACCAUACUAUACAACCUACUACUUCA	0.189 ± 0.019
GGAGACCUAUCUAUACAACCUACAACCACA	0.0576 ± 0.014
GGAGACCUUACUAUACUACCUACUACGUCA	0.0704 ± 0.01
GGAGACCUUACUAAUCAACCUACUACCUCA	0.11 ± 0.016
GGAGACCUAUCAUUACAACCUACUACCUCA	0.0146 ± 0.0049
GGAGACCUAUGAUAACAAGCUACUACCUCA	0.0133 ± 0.0028
GGAGACCUAUGAAUACAACGUACUUCCUCA	0.00328 ± 0.0027
GGAGACCUAUGUAUACAACCUACCACCUCA	0.0347 ± 0.0083
GGAGACGAUAGUAUACAAGCUACUACCUCA	0.176 ± 0.016
GGAGACGAUACUAUACAACCUACUACCACA	0.185 ± 0.018
GGAGUGGAUACUAUACAACCUAGAACCUCA	0.0036 ± 0.0022
GGAGAGGAUACUAUAGAACCUACUACCUCA	0.166 ± 0.013

Sequence	pre-steady-state target cleavage rate
GGAGAGGAAACUAUUCAACCUACUACCUCA	0.172 ± 0.021
GGAGAGGAUACUAUACAACCUACUACGCUCA	0.0912 ± 0.013
GGAGACGAUACUAUACAACCAACUACCUGA	0.00533 ± 0.0024
GGAGACGAUUCUAUACAUCCUACUACCUCA	0.267 ± 0.018
GGAGACCAUACUUUACAUCCUACUACCUCA	0.296 ± 0.029
GGAGACCUAACUAUACAACCUACUGACCUCA	0.163 ± 0.04
GGAGACGAUACUAUACAACCUACUACUCUCA	0.244 ± 0.019
GGAGACCAUACUUUACAAGCUACUACCUCA	0.199 ± 0.017
GGAGACCUAUGUAUAGAACCUACUACCUGA	0.00583 ± 0.0025
GGAGACGAUACUAUAGUUCCUACUACCUCA	0.161 ± 0.012
GGAGACCAUACUAUACAUCCUACUAGCUCA	0.152 ± 0.024
GGAGAGGAUACUUACAACCUACUACCUCA	0.125 ± 0.012
GGAGACCAUACUUAUCAACCUACUACCUCA	0.102 ± 0.02
GGAGACGAUACUAUACAUCGUACUACCUCA	0.0496 ± 0.0064
GGAGACCUAUGACUACAACCUACUACCUCA	0.00416 ± 0.0019
GGAGACGAUACUUAUCAACCUACUACCUCA	0.148 ± 0.013
GGAGACCUAUCUAUUCAACCUACUACCUCA	0.108 ± 0.015
GGAGACGAUACUAUACAACGAACUACCUCA	0.00414 ± 0.0015
GGAGACCUUACUAUACAACCUAGAACCUCA	0.00842 ± 0.0033
GGAGACCUAUGAUAUGAACCUAGCUACCUCA	< 0.0001
